Inconclusive results are not listed. The source made the active and inactive calls. Calls come from the whole dose curve; as a rule, active = well fitted curve in the direction sought with a large enough effect; inconclusive = small, poorly fitted or top-dose-only effect, or another doubt; inactive = no such curve, though single readings can be large; an effect the other way counts as inactive or inconclusive.
Key:
MKL-2 = assay: qHTS assay to identify novel small-molecules to repurpose for Merkel cell carcinoma treatment (AID 1296009); details: MCC and control cell lines, CellTiter-Glo viability, 72 h; series mostly up to 46 µM; note: nearly all actives have a fitted effect of over 60% in size
Summary of the method: (§1)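 Cell viability measured by CellTiter-Glo following 72 hr compound treatment at 37 degree celsius, with NPC and MIPE libraries tested in 8- and 11-point concentration series.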

UISO = assay: as above; details: MCC and control cell lines, CellTiter-Glo viability, 72 h; series mostly up to 46 µM
Summary of the method: as §1

C33A = assay: Primary qHTS to identify gynecologic anti-cancer compounds using libraries of approved drugs and bioactive compounds (AID 1345084); details: Gynecologic cancer cell panel viability, ATPlite luminescence, 48 h; series mostly up to 57.5 µM; note: nearly all actives have a fitted effect of over 55% in size
Summary of the method: (§2)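 Five-concentration response, 48 h; readout is ATP-driven luciferase luminescence.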

CAOV3 = assay: as above; details: Gynecologic cancer cell panel viability, ATPlite luminescence, 48 h; series mostly up to 57.5 µM
Summary of the method: as §2

CASKI = assay: as above; details: Gynecologic cancer cell panel viability, ATPlite luminescence, 48 h; series mostly up to 57.5 µM
Summary of the method: as §2

Es-2 = assay: as above; details: Gynecologic cancer cell panel viability, ATPlite luminescence, 48 h; series mostly up to 57.5 µM
Summary of the method: as §2

HeLa = assay: as above; details: Gynecologic cancer cell panel viability, ATPlite luminescence, 48 h; series mostly up to 57.5 µM
Summary of the method: as §2

Hek293T = assay: as above; details: Gynecologic cancer cell panel viability, ATPlite luminescence, 48 h, control line for the selectivity index; series mostly up to 57.5 µM
Summary of the method: as §2

WaGa = assay: qHTS assay to identify novel small-molecules to repurpose for Merkel cell carcinoma treatment (AID 1296009); details: MCC and control cell lines, CellTiter-Glo viability, 72 h; series mostly up to 46 µM; note: nearly all actives have a fitted effect of over 60% in size
Summary of the method: as §1

Measured: Potency
Potency is the fitted concentration of half-maximal effect.

CC(O)C1C(=O)N2C(C(=O)O)=C(SC3CNC(C(=O)N(C)C)C3)C(C)C12 (stereo not given)
not listed: WaGa
inactive: all other assays above

CNC(=O)c1nn(C)c2c1C(C)(C)Cc1cnc(Nc3ccc(N4CCN(C)CC4)cc3)nc1-2
active: MKL-2 5.26 µM | UISO 0.235 µM | WaGa 5.9 µM | C33A 0.631 µM | CASKI 15.8 µM | HeLa 2.82 µM | Hek293T 7.94 µM

Nc1nccc(Oc2ccc(NC(=O)c3c[nH]cc(-c4ccc(F)cc4)c3=O)cc2F)c1Cl
inactive: C33A | CASKI | HeLa | Hek293T
active: MKL-2 14.8 µM | UISO 14.8 µM | WaGa 2.35 µM

COc1ccc2c(OCc3nnc4ccc(-c5ccccc5)nn34)ccnc2c1
not listed: CAOV3
inactive: all other assays above

COc1ccc(F)c(F)c1C(=O)c1cnc(NC2CCN(S(C)(=O)=O)CC2)nc1N
active: MKL-2 11.8 µM | UISO 2.96 µM | C33A 10 µM | CASKI 10 µM | Es-2 3.16 µM | HeLa 2.82 µM | Hek293T 3.55 µM

O=C(Nc1cn[nH]c1-c1nc2ccc(CN3CCOCC3)cc2[nH]1)NC1CC1
active: MKL-2 26.4 µM | UISO 8.33 µM | C33A 14.1 µM | CASKI 2 µM | Es-2 14.1 µM | Hek293T 7.94 µM

CNC(=O)c1c(F)cccc1Nc1nc(Nc2cc3c(cc2OC)CCN3C(=O)CN(C)C)nc2[nH]ccc12
active: MKL-2 5.9 µM | UISO 5.9 µM | WaGa 18.7 µM
not listed: CAOV3
inactive: all other assays above

CCc1c2c(nc3ccc(O)cc13)-c1cc3c(c(=O)n1C2)COC(=O)[C@]3(O)CC
active: MKL-2 0.0418 µM | UISO 0.0209 µM | WaGa 0.0047 µM | CAOV3 0.251 µM | CASKI 0.126 µM | Hek293T 0.891 µM

Cc1cc(Nc2ncnc3ccc(-c4ccc(CNCCS(C)(=O)=O)o4)cc23)ccc1Oc1ccn2ncnc2c1
active: MKL-2 18.7 µM | UISO 14.8 µM | WaGa 5.26 µM
not listed: CAOV3
inactive: all other assays above

COc1cc2c(Oc3ccc4[nH]c(C)cc4c3F)ncnc2cc1OCCCN1CCCC1
inactive: UISO | WaGa | Es-2 | HeLa | Hek293T

CC(C)(C)c1cnc(CSc2cnc(NC(=O)C3CCNCC3)s2)o1
active: UISO 0.743 µM

COc1ccc(C(=O)CC2(O)C(=O)Nc3c(Cl)ccc(Cl)c32)cc1 (stereo not given)
active: UISO 5.26 µM | HeLa 14.1 µM
inactive: C33A | CAOV3

C[C@]1(CO)CN(c2cc(C(=O)Nc3ccc4c(c3)-c3c(c(C(N)=O)nn3-c3ccc(F)cc3)CC4)c(Cl)cn2)C[C@@]1(C)CO
inactive: CAOV3 | HeLa | Hek293T
active: UISO 9.35 µM | WaGa 18.7 µM

NC(=O)Nc1cc(-c2cccc(F)c2)sc1C(=O)N[C@H]1CCCNC1
active: UISO 4.18 µM | WaGa 5.26 µM | C33A 1.12 µM | CASKI 1.78 µM | Es-2 0.631 µM | HeLa 1.78 µM | Hek293T 1 µM

CC[C@@H]1C(=O)N(C)c2cnc(Nc3ccc(C(=O)NC4CCC(N5CCN(CC6CC6)CC5)CC4)cc3OC)nc2N1C(C)C (stereo not given in full)
active: MKL-2 4.18 µM | CAOV3 12.6 µM | CASKI 17.8 µM | Es-2 3.98 µM

O=C(O)c1ccc2cc(-c3ccc(O)c(C45CC6CC(CC(C6)C4)C5)c3)ccc2c1
active: UISO 1.18 µM | WaGa 2.35 µM

c1cc(-c2cnn3cc(-c4ccc(OCCN5CCCCC5)cc4)cnc23)ccn1
active: UISO 5.9 µM | WaGa 13.2 µM
